Hits are enriched below; roughly 9.5% of the tested compounds scored in any of these assays.
RE007 growth inh: less growth of the S. pombe RE007 Vpr strain; S. pombe RE007 Vpr strain, BacTiter-Glo ATP luminescence, 24 h; Potency, µM (series often up to 92.2 µM), without a hit: top-dose activity change, negative = less growth, hits mostly inhibitors; 360,000 compounds, 0.21% hits; active means well fitted falling curve with a large enough effect; inconclusive means small, poorly fitted or top-dose-only effect; inactive means no such curve, though single readings can be large or run the other way; further: on the % scale 0 is the no-effect control and ±100 the full control effect; nearly all actives have a fitted effect of over 50% in size
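Fission yeast RE007 carrying one integrated HIV-1 vpr copy, seeded at OD 0.01 in PMG+AL medium with 23 nL pinned compound. Grown 24 h at 30 degrees; viability read by BacTiter-Glo luminescence after 5 min.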
Pf growth 96h: P. falciparum growth inhibition at 96 hour, primary screen for plastid delayed-death inhibitors; AID 504834; P. falciparum luciferase reporter growth, 96 h; Potency, µM (doses to about 28.7 µM), for the others: top-dose activity change, negative = inhibition, actives largely listed as inhibitors; 320,000 compounds, 6.9% hits; active means well fitted inhibition curve with a large enough effect; inconclusive means small, poorly fitted or top-dose-only effect, or another doubt; inactive means no such curve, though single readings can be large or run the other way; further: on the % scale 0 is the no-effect control and ±100 the full control effect
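96 h incubation, 37 C, 5% CO2, of luciferase-reporter P. falciparum-infected RBCs (2% hematocrit, 0.05% parasitemia final) with test compounds; endpoint luminescence.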
NS1 function inh: influenza NS1 inhibition; Potency, µM (titrated, usually from 46.1 µM), for inactives: at the top dose activity, positive = more growth; 270,000 compounds, 0.4% hits; further: actives are rising curves; nearly all actives have a fitted effect of over 50% in size
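Read-out: OD600 growth recovery of NS1-expressing budding yeast. Cells grown overnight at 30C in -URA glucose medium, washed, resuspended and diluted 1:100 in 2% galactose assay medium, pH 6.0. Same strain lacking NS1 served as positive control.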
SARS PLP yeast: SARS-CoV PLP inhibition in yeast | Potency, µM (doses to about 32.9 µM), for inactives: at the highest dose activity, positive = growth rescue, actives largely listed as activators | 330,000 compounds, 0.19% hits | S. cerevisiae expressing SARS-CoV PLpro, growth rescue; further: 0% is about no effect; nearly all actives have a fitted effect of over 55% in size
Pf growth 48h: P. falciparum growth inhibition at 48 hours (one generation); P. falciparum luciferase growth in erythrocytes, 48 h; Potency, µM (top dose mostly 28.7 µM), for inactives: at the highest dose activity change, negative = inhibition, actives largely listed as inhibitors; 310,000 compounds, 5.9% hits; AID 504832; active means well fitted inhibition curve with a large enough effect; inconclusive means small, poorly fitted or top-dose-only effect, or another doubt; inactive means no such curve, though single readings can be large or run the other way; further: on the % scale 0 is the no-effect control and ±100 the full control effect
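Luciferase-expressing parasites in RBCs, 2% Hct / 0.1% parasitemia final; RPMI 1640 + 0.5% Albumax; 37 C, 5% CO2, one generation; luminescence read-out, lower signal = inhibition.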
Numbers without * were called inactive; u = inconclusive; x = not tested or not shown; ! = not confirmed by another sample; [ ] = remark or other dose. Unless noted, the call rests on the fitted dose curve. Potency means the concentration at half of the fitted maximal effect.

SMILES | RE007 growth inh | Pf growth 96h | NS1 function inh | SARS PLP yeast | Pf growth 48h
CCCn1c(=O)c(C(=O)NCCc2ccc(OC)c(OC)c2)c(O)c2ccccc21 | -1% | 0% | 23% | u | u
C=C1N(c2ccccc2)C(=O)OC1(C)C | -2% | 13% | 8% | 20% | 11%
O=c1c2ccc(F)cc2sn1-c1ccccc1 | -70% | x | x | x | x
CCCN(CCC)CCCNC(=O)c1cn(CC)c2ccc(S(=O)(=O)N(C)C3CCCCC3)cc2c1=O | 1% | 10µM* | 0% | 3% | 9.3µM*
Nc1nc(SCc2c(Cl)cccc2Cl)n[nH]1 | 3% | 1.3µM* | -7% | 2% | x
Cc1cccn2c(=O)c3cc(C(=O)NCc4ccco4)c(=N)n(CCOCCO)c3nc12 | 2% | u | -48% | 2% | 1.5µM*
CC(=O)OCC(=O)[C@@]1(O)CCC2C3CCC4=CC(=O)C=CC4(C)C3C(O)C[C@]21C (stereo partly drawn) | x | -14% | x | x | -10%
O=C(Oc1cc2oc(=O)c3c(c2cc1Cl)CCCC3)c1cccs1 | 12% | u | -10% | -34% | 20%
CCn1cc(C(=O)NCCCOC)c(=O)c2cc(S(=O)(=O)N(C)C3CCCCC3)ccc21 | -1% | -23% | -9% | 1% | u
CCOC(=O)N1CCC(N2Cc3cccc(C(=O)Nc4ccc(N(CC)CC)cc4C)c3C2=O)CC1 | 5% | 0.74µM* | 1% | 8% | u
Cc1ccc2sc(N(CCCN(C)C)C(=O)c3ccc(S(=O)(=O)N4CCOCC4)cc3)nc2c1C | 9% | u | x | -2% | 13µM*
COCCNC(=O)Cn1c(=O)n(CCCC(=O)NCc2ccc3c(c2)OCO3)c(=O)c2sccc21 | 5% | -25% | 7% | 1% | 8%
COC(=O)c1cn(-c2ccc(Cl)cc2)c(=O)c2ccccc12 | 0% | x | -18% | -18% | 2.9µM*
Cc1cc(OC(=O)c2ccco2)c2c3c(c(=O)oc2c1)CCCC3 | 11% | 3.7µM* | -45% | -11% | x
Cc1ccc(S(=O)(=O)N(CC(=O)N2CCc3ccccc3C2)c2ccc(Cl)c(Cl)c2)cc1 | -2% | u | u | 0% | 10µM*
Cc1cc(N(C)Cc2ccccc2)nc2cc(O)ccc12 | 10% | 3% | -3% | 1% | 1.7µM*
O=C(Cc1ccccc1)NCC(=O)Nc1cccc(Cl)c1 | 13% | 30% | 6% | -14% | -1%
CCOC(=O)C1=NNC(C(=O)c2ccc(Cl)cc2)C1c1ccc(OC)cc1 (stereo not drawn) | 11% | 13µM* | x | 0% | u
COc1ccc(-c2csc(NC(=O)C3CCCCN3S(=O)(=O)c3ccccc3)n2)cc1 (stereo not drawn) | 15% | 7.4µM* | 18% | 0% | u
COCCOC(=O)C1=C(C)NC(C)=C(C(=O)OC(C)C)C1c1cccc([N+](=O)[O-])c1 (stereo not drawn) | -1%[18.4 µM] | 6.6µM*! | -48% | 5% | 9.3µM*
CC(C)C(=O)Nc1nc(-c2ccc(S(=O)(=O)N3CCOCC3)cc2)cs1 | 13% | -27% | 2% | 6% | 0%
CCOC(=O)N1CCC(N2Cc3cccc(C(=O)Nc4ccc(F)cc4)c3C2=O)CC1 | 12% | -13% | 16% | 8% | 3.3µM*
O=C1/C(=C/c2ccccc2)NC(=S)N1C(c1ccccc1)c1ccccc1 | -1% | x | 10% | 2% | 12µM*
O=c1[nH]c2ccccc2cc1CN(CC1CCCO1)S(=O)(=O)c1ccc(Cl)cc1 (stereo not drawn) | -3% | 13% | -7% | -1% | 15%
CCn1c(=O)c(C(=O)NCCN2CCCCC2)c(O)c2ccccc21 | -9% | 0% | -4% | 0% | 8.3µM*
SMILES | RE007 growth inh | Pf growth 96h | NS1 function inh | SARS PLP yeast | Pf growth 48h
O=C1N(c2ccccc2)C[C@@H]2C[C@@H](c3cc4ccccc4o3)N3CCC[C@@]123 | 14% | 13µM* | 1% | 0% | -15%
Cc1ccc(-c2c[n+](CC(=O)Nc3nc(-c4ccc(F)cc4)cs3)c3n2CCC3)cc1 | 29% | 3.7µM* | -21% | 4% | u
O=S(=O)(c1ccc(Br)s1)N1CCN(CCc2ccccc2)CC1 | 9% | -20% | x | -2% | -19%
CCc1nnc(NC(=O)CCC(=O)Nc2ccc(Cl)cc2)s1 | 2% | 2% | 12% | 3% | 7%
CCCN(CCC)CCCNC(=O)c1cn(C)c2ccc(S(=O)(=O)N(C)C3CCCCC3)cc2c1=O | -12% | 4% | 9% | -25% | u
Cc1cc(N(C)Cc2ccccc2)nc(-c2ccccc2)n1 | -24% | 9% | -31% | 6% | 0%
COc1ccc(S(=O)(=O)n2nc(-n3c(C)ccc3C)c3c(F)cccc32)cc1OC | 5% | u | 7% | -2% | 5.9µM*
Cc1cc(C(=O)COC(=O)Cc2n[nH]c(=O)c3ccccc23)c(C)n1-c1cccc(C(F)(F)F)c1 | -24% | 2.9µM* | 9% | -17% | 9.3µM*
O=c1c2ccccc2sn1-c1ccc(F)cc1 | 5.6µM* | u | x | 3% | 10µM*
CCn1c(=O)c(C(=O)NCCc2ccccc2)c(O)c2ccccc21 | 4% | 13% | -9% | -3% | u
Cc1cccn2c(=O)c3cc(C(=O)NCc4ccco4)c(=N)n(C4CCCCC4)c3nc12 | 28% | 20% | 8% | 1% | 9.3µM*
CCCc1nn(C)c2c(=O)[nH]c(-c3cc(S(=O)(=O)Nc4ccc(NC(C)=O)cc4)ccc3OCC)nc12 | 8% | 12µM* | -5% | 0% | 9.3µM*
CCOC(=O)c1ccc(NC(=O)CN2CCN(C(=O)C3CCCO3)CC2)cc1 (stereo not drawn) | 8% | 95% | -7% | -4% | -2%
O=C1CNC(=O)/C(=C\c2ccccc2)N1 | 4% | 31% | 6% | 0% | 13%
CNC(=S)NNC(=O)c1sc2cc(C(F)(F)F)cnc2c1-c1cccnc1 | -9% | u | x | 0% | u
CCOC(=O)C1=C(C)NC(C)=C(C(=O)OCC)C1c1ccc(OC)cc1 | -13% | -13% | -3% | 13% | u
NS(=O)(=O)c1ccc(S(=O)(=O)N(Cc2ccccc2F)CC2CCCO2)cc1 (stereo not drawn) | -13% | 13µM* | -5% | -5% | u
CCOc1ccc(N2CC(=O)Nc3ccccc3NCC2=O)cc1 | -9% | 8.3µM* | -1% | 2% | -2%
Cc1ccc2sc(N(CCCN(C)C)C(=O)c3ccc(S(=O)(=O)N(C)C4CCCCC4)cc3)nc2c1C | 8% | 12µM* | x | -4% | 10µM*
COc1ccc(-c2csc(NC(=O)c3cccc(S(=O)(=O)N4CCN(C)CC4)c3)n2)cc1 | -6%[3.69 µM] | 12µM* | u | -2% | u
CN1CCN(S(=O)(=O)c2cccc(C(=O)Nc3nc(-c4ccccc4)cs3)c2)CC1 | 3% | -71% | -10% | 8% | x
Cc1ccc2ccccc2c1NC(=O)c1ccco1 | -7% | 24% | 0% | 0% | 3%[0.00184 µM]
CCOc1ccc(N2C(=O)CNC2=S)cc1 | -8% | u | 6% | -4% | -2%
CCn1c(=O)c(C(=O)NCCc2ccc(OC)c(OC)c2)c(O)c2ccccc21 | -6% | 10µM* | -43% | 14% | u
